Bioassay records from PubChem.
SARS PLpro yeast – qHTS of Yeast-based Assay for SARS-CoV PLP. actives 0.19% (n = 330,000). AID 485353, 2010. S. cerevisiae expressing SARS-CoV PLpro, growth rescue. Potency, µM (titrated, usually from 32.9 µM), for the others: at the highest dose activity, positive = growth rescue, usual class: activators; calls by dose curve; further: potency means the concentration at half of the fitted maximal effect; 0% is about no effect; nearly all actives have a fitted effect of over 55% in size
Pf growth 96h – Primary qHTS for delayed death inhibitors of the malarial parasite plastid, 96 hour incubation; P. falciparum luciferase reporter growth, 96 h; Potency, µM (series often up to 28.7 µM), without a hit: at the highest dose activity change, negative = inhibition, actives largely listed as inhibitors; actives 6.9% (n = 320,000); AID 504834, 2011; further: potency means the concentration at half of the fitted maximal effect; on the % scale 0 is the no-effect control and ±100 the full control effect
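Infected RBCs, 2% Hct / 0.05% parasitemia final; luciferase-reporter P. falciparum; cpd 96 h, 37 C, 5% CO2; luciferase detection reagent; luminescence.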
AMA1 RON2 block – qHTS for Inhibitors of AMA1-RON; Towards Development of Antimalarial Drug Lead: Primary Screen. Plasmodium falciparum AMA1 (3D7) - RON2 peptide interaction. Potency, µM (series often up to 58.2 µM), for the others: at the highest dose activity change, negative = inhibition, usual class: inhibitors. AlphaScreen AMA1-biotinylated RON2 peptide binding. AID 720542, 2013. actives 0.2% (n = 360,000);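 further: potency means the concentration at half of the fitted maximal effect; 0% = vehicle wells and -100% = peptide control; nearly all actives have a fitted effect of over 45% in size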
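AMA1 (3D7) with his tag at 25 nM final met compounds first, then biotinylated RON2 peptide at 25 nM; detection used donor plus acceptor beads, 10 µg/mL apiece, read by AlphaScreen after 30 min at room temperature.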
CHX counter – Cycloheximide Counterscreen for Small Molecule Inhibitors of Shiga Toxin; actives 12% (n = 300,000); max response, %; cell reporter, cycloheximide protein synthesis inhibition counterscreen; in the data active means max response mostly above about 13%, no sharp cut-off; inactive means mostly below about 14%; further: read at 38.3 µM for the half of the compounds with a filed dose; 0% is about no effect
Pf growth 48h – Primary qHTS for delayed death inhibitors of the malarial parasite plastid, 48 hour incubation; actives 5.9% (n = 310,000); Potency, µM (series often up to 28.7 µM), inactives show at the top dose activity change, negative = inhibition, hits mostly inhibitors; P. falciparum luciferase growth in erythrocytes, 48 h; further: potency means the concentration at half of the fitted maximal effect; on the % scale 0 is the no-effect control and ±100 the full control effect
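Luciferase-expressing parasites in RBCs, 2% Hct / 0.1% parasitemia final; RPMI 1640 + 0.5% Albumax; 37 C, 5% CO2, one generation; luminescence read-out, lower signal = inhibition.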
Shiga toxin inh – A qHTS for Small Molecule Inhibitors of Shiga Toxin. inhibition, % at 38.7 µM. Vero cells, Shiga toxin protein synthesis inhibition reporter. AID 2315, 2010. actives 9.2% (n = 290,000); in the data active means inhibition mostly above about 28%, no sharp cut-off; inactive means mostly below about 43%; further: 0% is about no effect
The depositor's hits bear a star; i = inactive; ? = inconclusive; . = no result given; [ ] = dose if it differs, or a comment. An excerpt weighted towards active compounds, which were near 19% of everything screened. Unless noted, the call rests on the fitted dose curve; in most records, active means well fitted curve in the direction sought with a large enough effect; inconclusive means small, poorly fitted or top-dose-only effect, or another doubt; inactive means no such curve, though single readings can be large; an effect the other way counts as inactive or inconclusive.

SMILES	SARS PLpro yeast	Pf growth 96h	AMA1 RON2 block	CHX counter	Pf growth 48h	Shiga toxin inh
O=C(c1ccccc1-c1ncc[nH]1)N1CCc2c([nH]c3ccccc23)C1c1ccccn1 (stereo not given)	0%	16%	?	-3	12µM*	-8
CN(C)c1ccc(N=Nc2cccc3ccoc23)cc1	-4%	203%	14µM*	56*	i	137*
COc1ccc(CNC(=O)COC(=O)/C=C/c2cccc(Cl)c2)cc1	-6%	.	1%	.	.	.
O=C(N/N=C/c1ccc(C(F)(F)F)cc1)c1ccncc1	-6%	1.7µM*	-2%	3	-6%	7
COc1ccccc1C(=O)Nn1cnc2ccccc2c1=O	-1%	-9%	5%	24*	74%	49*
Cc1cccc(C(=O)OCC(=O)NC2CC2)c1O	-7%	.	0%	.	.	.
COc1ccccc1OCc1ccc(C(=O)N(C)c2ccccc2)o1	-1%	-27%	6%	7	-28%	3
Cc1cc(C)nc(-n2nc(C)cc2NC(=O)c2cccc(S(=O)(=O)N(C)C)c2)n1	0%	2%	4%	-4	?	7
CCOC(=O)C1CCN(c2c(NCc3ccc(C(=O)NC4CCCC4)cc3)c(=O)c2=O)CC1	-2%	?	4%	-1	.	-16
CC(CN1C(C)CCCC1C)OC(=O)c1ccc(Cl)cc1Cl (stereo not given)	0%	6%	-20%	8	13%	-12
COc1cc([C@H]2Oc3cc([C@H]4Oc5cc(O)cc(O)c5C(=O)[C@@H]4O)ccc3O[C@@H]2CO)ccc1O	9%	?	56%	-2	?	-5
CS(=O)c1ccccc1-c1nc(-c2ccc(Cl)cc2)no1 (stereo not given)	-1%	194%	-10%	48*	i	66*
COc1cscc1C(N)=O	1%	?	-3%	-3	-23%	-12
CC(C(=O)Nc1ccc(C(=O)O)cc1)N1C(=O)c2ccccc2C1=O (stereo not given)	1%	9%	5%	-1	-1%	-4
COc1cc(/C=C2/C(=O)NN(c3cccc(C)c3)C2=O)ccc1OC(=O)c1ccco1	16%	4.1µM*	-17%	3	12%	12
O=C(OCC(=O)N(C1CCCCC1)C1CCCCC1)c1ccc(O)cc1	1%	?	0%	-1	8.3µM*	-4
COc1ccc(N=C2NC(=O)C(CC(=O)NCCc3ccc(OC)c(OC)c3)S2)cc1 (stereo not given)	0%	-37%[5.75 µM]	-2%	-1	?	5
CC(C)N(C(=O)CN1C(=O)NC(c2ccccc2)(c2ccccc2)C1=O)C(C)C	3%	?	-3%	-5	-20%	3
O=C(CC1C=Cc2ccccc2N1C(=O)c1ccccc1)c1ccccc1 (stereo not given)	-3%	0.59µM*	4%	1	?	11
CC(=O)N1CCc2cc(Br)cc(S(=O)(=O)N3CCCCC3)c21	-10%	?	-16%	1	2.6µM*	-6
Cc1ccc(NC(=O)N[C@H](C(=O)O)C(C)C)c(C)c1	0%	53%	-1%	-2	14%	3
N#Cc1cn(N2CCCCC2)c(=O)[nH]c1=O	-4%	-1%	-8%	-4	.	-8
O=C(N/N=C/c1ccc(OCC(=O)N2CCCCC2)cc1)c1ccccc1O	?	29%	18%	12	1%	22
O=C1C(Cc2ccc(F)cc2)SC(=Nc2ccccc2)N1c1ccccc1 (stereo not given)	-24%	?	-3%	-1	10µM*	-11
CCC(C(=O)NCCCN1CC(C)CC(C)C1)n1nc(C)c2sc3ccccc3c2c1=O (stereo not given)	-1%	?	5%	-9	?	-6
SMILES	SARS PLpro yeast	Pf growth 96h	AMA1 RON2 block	CHX counter	Pf growth 48h	Shiga toxin inh
O=C(O)CC(NC(=O)COc1ccc(Cl)cc1Cl)C(=O)O (stereo not given)	8%	2%	-8%	-1	20%	0
C#CCOC(=O)CCCC(=O)NCCCCCCCC	-11%	124%	26%	-3	21%	-6
CCN(C(=O)CSc1nc2ccc([N+](=O)[O-])cc2s1)C1CCS(=O)(=O)C1 (stereo not given)	1%	12µM*	-1%	13*	?	-3
CCCc1nn(C)c(C(=O)Nc2cccc3ccccc23)c1Cl	20%	-18%	31%	12	7%	36*
COc1ccc(-n2nc3ccc(N)cc3n2)cc1Cl	-4%	29%	24%	28*	57%	.
CC12CCC(=O)N1C(C(=O)NCc1ccc(Cl)cc1Cl)CS2 (stereo not given)	1%	52%	2%	.	-26%	.
O=C(O)c1cccc(-c2csc(C(O)c3cccc(Cl)c3)n2)c1 (stereo not given)	.	.	13%	.	.	.
Cc1ccccc1N=C(N)Nc1ccccc1C	-1%	10µM*	-1%	.	?	.
O=S1(=O)N[C@@H](Cc2ccccc2)COc2cc(N3CC[C@H](O)C3)ccc21	.	.	-3%	.	.	.
CC(NC(=O)Nc1ccc2c(c1)OCO2)C1CCCO1 (stereo not given)	-7%	15%[5.75 µM]	-19%	44*	91%	72*
COc1ccc(-c2cc3ccccc3n2CC(O)Cn2nc(C)cc2C)cc1 (stereo not given)	-12%	0%	4%	30	2.3µM*	-6
CCOC(=O)C(C#N)c1ccccn1 (stereo not given)	1%	24%	5%	29*	64%	64
CC(=O)c1ccc(C(=O)N2CCc3c([nH]c4ccccc34)C2c2ccccn2)s1 (stereo not given)	-2%	?	?	5	?	8
c1ccc2c(c1)[nH]c1c3ccccc3sc21	-1%	101%	-6%	41*	67%	72*
N=c1c2c(n(Cc3ccc(Cl)c(Cl)c3)c3c1CCC3)CCCC2	-11%	10%	-2%	-2	0.15µM*	-21
CCOC(=O)c1c(C)[nH]c(C(=O)CN2C(=O)NC(C)(c3ccc4ccccc4c3)C2=O)c1C (stereo not given)	-3%	5.2µM*	-13%	-1	?	-11
O=C(Nc1cccc(O)c1)c1cccc(NC(=O)c2cccs2)c1	1%	34%	-9%	15	?	57
CCCS(=O)(=O)c1c(S(=O)(=O)CCC)c2cnccn2c1C(=O)c1ccc(CC)cc1	6%	.	1%	-3	3.3µM*	-4
N/C(=N\N=C\c1ccc([N+](=O)[O-])cc1)c1nonc1N	2%	127%	-4%	51*	104%	91*
COc1cccc2sc(N3CCN(C(=O)c4ccco4)CC3)nc12	7%	?	-15%	.	9.3µM*	.
CCOC(=O)N1CCC(N2CCCC(C(=O)c3ccccc3OC)C2)CC1 (stereo not given)	0%	?	-1%	-2	-24%	-8
COc1cccc(/C=N/NC(=O)CNC(=O)c2ccc(S(=O)(=O)N3CCCC3)cc2)c1OC	0%	55%	0%	5	-13%	30
CNC(=O)C(=O)NCC1OCCN1S(=O)(=O)c1ccc(C)cc1 (stereo not given)	0%	22%	6%	1	7%	-29
O=C(NC1CCCC1)c1cccc(Oc2ccccc2)c1	0%	?	?	23*	11%	78*
CCC(C)C(CO)NCCCn1ccc(NC(=O)OCc2ccccc2)nc1=O (stereo not given)	.	.	11%	.	.	.
